# Reference: PubChem BioAssay
# Where “and” joins values, the source holds several entries; their conditions need not be identical. Equal values may be shown once. Calls of active or inactive are those of the source.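 How the source made its calls, unless noted: active means thallium flux through the channel raised or lowered by more than 3 SD from vehicle-only wells, actives on both sides; inactive means the rest.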
# How the values were obtained:
# [1] = blockers of polyQ-driven CASP3 activation – cell-based (AID 1583); conditions: polyglutamine-induced caspase-3 activation, cell assay; stronger effect = higher value;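 tested at 10 µM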
# [2] = yeast 75Q aggregation reduction – 75Q-TubU reporter (AID 1593); conditions: Yeast 75Q polyglutamine aggregation reporter
# [3] = blockers of cytochrome c efflux from mitochondria – biochemical, purified mitochondria (AID 1603); conditions: stronger effect = lower value;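 further: mouse liver mitochondria challenged with calcium chloride; signal normalized to the plate average as 100%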
# [4] = polyglutamine aggregate formation blockers (AID 1604); conditions: polyglutamine-induced protein aggregation inhibition assay; stronger effect = higher value; tested at 2.5 µM
# [5] = glutamate transport activators, MN-1 cells, MN-1 cell line (AID 1612); conditions: MN-1 motor neuron cells, stronger effect = higher value;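 further: tested at 1 µM final; 0% = mean of DMSO vehicle wells on each plate; positive means more glutamate uptake than control and negative means less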
# [6] = signal quenchers or enhancers, Cy5 substrate/SSB – biochemical, NIH Clinical Collection, E. coli SSB, artefact control for HCV NS3 helicase inhibitor project (AID 743268; call rule not given here); conditions: Cy5-oligo bound E. coli SSB, fluorescence interference
# [7] = tested on: Hepatitis C virus NS3 helicase; test: blockers of NS3h binding to DNA – biochemical, fluorescence polarization, NIH Clinical Collection, primary screen (AID 743270; call rule not given here); conditions: NS3 helicase binding to Cy5-dT15 DNA, stronger effect = higher value, concentration not given here
# [8] = biological target: Single-stranded DNA-binding protein (Escherichia coli (strain K12)) (UniProt P0AGE0); test: SSB-ssDNA binding inhibitors – biochemical, fluorescence polarization, NIH Clinical Collection, counter-screen for HCV NS3 helicase inhibitor project (AID 743271; in the data active means inhibition above about 28%); conditions: E. coli SSB-DNA binding, stronger effect = higher value, concentration not given here
# [9] = compounds distorting NS3 helicase fluorescence signal – biochemical, NIH Clinical Collection, artefact control for HCV NS3 helicase inhibitor project (AID 743272; call rule not given here;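 further: HCV NS3 helicase with a Cy5 labelled single stranded DNA probe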); conditions: fluorescence interference counterscreen, HCV NS3 helicase assay; stronger effect = lower value
# [10] = galactose survival enhancers in mitochondrial complex I cybrids – cell-based, galactose medium, ATP luminescence, primary screen (AID 1645843;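 active means z-score of at least 1.8 in each of two replicates, scored against plate mean and spread of sample wells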;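 further: positive z means more ATP and so rescue of galactose-driven cybrid death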); conditions: complex I mutant cybrid cells, 72 h, stronger effect = higher value
# [11] = growth inhibition, single agent or in combination, cell-based, chromothripsis tumors, cisplatin or BGB combos (AID 1671449; in the data active means inhibition above about 80%;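 further: cells exposed for 96 hours; 0% = vehicle DMSO and 100% = killing by high DMSO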); conditions: LFS_MB_P medulloblastoma cells
# [12] = growth inhibition, single agent and combos, cell-based, chromothripsis tumors, cisplatin or BGB combos (AID 1671450; in the data active means inhibition above about 80%;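 further: cells exposed to compound for four days; 0% = vehicle DMSO and 100% = cell killing by high DMSO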); conditions: HDN33 neuroblastoma cells, stronger effect = higher value
# [13] = growth inhibition, single agents and combos, HTB85, cell-based, BGB or cisplatin IC20 combos, synergistic combos for chromothripsis tumors (AID 1671453; in the data active means inhibition above about 80%;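 further: cells exposed for 96 hours before readout; 0% = vehicle DMSO and 100% = high DMSO killing control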); conditions: HTB85 osteosarcoma cells, drug combinations, stronger effect = higher value
# [14] = tested on: F380Y/beta4; test: BK channel mutant inhibitors and activators – cell-based, U2OS BacMam, thallium flux, beta subunits, selectivity assay, profiling panel (AID 1259406); conditions: U2OS BacMam BK variants, at 30 µM;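 further: initial slope of Thallos dye fluorescence rise after thallium is added; log ratio against the mean of 0.3% DMSO vehicle wells on the same plate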
# [15] = biological target: Calcium-activated potassium channel subunit alpha-1 (Homo sapiens) + Leucine-rich repeat-containing protein 26 (Homo sapiens) (UniProt Q12791+Q2I0M4); test: as above; conditions: U2OS BacMam BK variants, F380Y/Slo1WT/gamma1, at 30 µM
# Sequence of Calcium-activated potassium channel subunit alpha-1 (Homo sapiens) + Leucine-rich repeat-containing protein 26 (Homo sapiens) (Q2I0M4 whole entry, looked up, one chain of several): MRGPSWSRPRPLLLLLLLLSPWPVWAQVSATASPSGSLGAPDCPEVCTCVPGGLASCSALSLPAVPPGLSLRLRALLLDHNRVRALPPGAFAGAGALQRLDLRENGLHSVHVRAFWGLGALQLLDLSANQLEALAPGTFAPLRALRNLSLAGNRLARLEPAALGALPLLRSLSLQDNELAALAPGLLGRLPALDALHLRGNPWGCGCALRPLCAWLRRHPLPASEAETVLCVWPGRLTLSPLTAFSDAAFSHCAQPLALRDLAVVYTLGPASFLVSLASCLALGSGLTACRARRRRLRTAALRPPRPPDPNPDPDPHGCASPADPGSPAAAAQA
# [16] = tested on: R275C; test: as above; conditions: U2OS BacMam BK variants, at 30 µM
# [17] = tested on: R275C/beta1; test: as above; conditions: U2OS BacMam BK variants, at 30 µM
# [18] = tested on: R275C/beta2Delta; test: as above; conditions: U2OS BacMam BK variants, at 30 µM
# [19] = tested on: R275C/beta4; test: as above; conditions: U2OS BacMam BK variants, at 30 µM
# [20] = tested on: R275C/Slo1WT/beta2; test: as above; conditions: U2OS BacMam BK variants, at 30 µM
# [21] = at 0.5 µM, stronger effect = higher value
# [22] = measured here: combination with BGB IC20, at 0.005 µM
# [23] = measured here: combination with BGB IC40, at 0.005 µM
# [24] = measured here: combination with BGB IC40, at 0.05 µM
# [25] = measured here: combination with cisplatin, at 0.5 µM, stronger effect = higher value
# [26] = measured here: combination with cisplatin, at 5 µM, stronger effect = higher value
# [27] = measured here: with BGB IC20 combination, at 0.5 µM
# [28] = measured here: with cisplatin IC20 combination, at 0.5 µM
# [29] = measured here: with BGB IC20, at 0.5 µM
# [30] = measured here: with BGB IC20, at 5 µM
# [31] = measured here: with cisplatin IC20, at 0.5 µM
# [32] = measured here: with cisplatin IC20, at 5 µM
compound,measurement,setting,value
S=c1nc[nH]c2nc[nH]c12,inhibition,[1],26.7%
same,score,[2],1.45
same,cytochrome c release ratio,[3],0.93
same,inhibition of aggregation,[4],66.2%
same,glutamate uptake change,[5],12.1%
same,fluorescence ratio,[6],1.03 (inactive)
same,inhibition,[7],-1.36% (inactive)
same,inhibition,[8],0.29% (inactive)
same,fluorescence ratio,[9],0.99 (inactive)
same,z-score,[10],2.91 (active)
same,inhibition,[11]; [21],-16.7% (inactive) and -25.3% (inactive) and -23.4% (inactive)
same,inhibition,[11]; [22],-9.64% and 14% and 16.4%
same,inhibition,[11]; [23],-23.4% and -1.54% and -20.6%
same,inhibition,[11]; [24],-13.7% and 4.76% and 13.1%
same,inhibition,[11]; [25],-46.7% and -35.2% and -28.2%
same,inhibition,[11]; [26],-18.6% and -9.9% and -19.4%
same,inhibition,"[12]; BGB combo, at 5 µM",6.4% and -7.61% and -1.61%
same,inhibition,[12]; at 0.5 µM,21.5% (inactive) and -7.1% (inactive) and 2.79% (inactive)
same,inhibition,"[12]; cisplatin combo, at 5 µM",17.2% and 3.9% and 15.7%
same,inhibition,[12]; [27],17.6% and -24.1% and -7.78%
same,inhibition,[12]; [28],11.8% and -15.2% and -7.14%
same,inhibition,"[12]; single agent, at 5 µM",55.5% and 46.9% and 55.8%
same,inhibition,[13]; at 0.5 µM,-18.6% (inactive) and -13.7% (inactive) and -28.1% (inactive)
same,inhibition,[13]; [29],-53.8% and -19.7% and -40.4%
same,inhibition,[13]; [30],-9.25% and -19% and -8.77%
same,inhibition,[13]; [31],-18.6% and -5.87% and -28%
same,inhibition,[13]; [32],-12.1% and 4.25% and -34.8%
same,inhibition,"[13]; single agent, at 5 µM",18.8% and -4.98% and -9.17%
same,log fold change Tl+ flux,[14],-0.00864 (inactive)
same,log fold change Tl+ flux,[15],-0.0406 (inactive)
same,log fold change Tl+ flux,[16],-0.0342 (inactive)
same,log fold change Tl+ flux,[17],0.0271 (inactive)
same,log fold change Tl+ flux,[18],-0.0376 (inactive)
same,log fold change Tl+ flux,[19],-0.0907 (inactive)
same,log fold change Tl+ flux,[20],0.0711 (inactive)
O=C(O)c1cc(=O)c2c(OCC(O)COc3cccc4oc(C(=O)O)cc(=O)c34)cccc2o1,inhibition,[1],-4.9%
same,score,[2],1.69
same,cytochrome c release ratio,[3],0.89
same,inhibition of aggregation,[4],65.5%
same,glutamate uptake change,[5],-4.58%
same,fluorescence ratio,[6],1.02 (inactive)
same,inhibition,[7],-2.27% (inactive)
same,inhibition,[8],3.34% (inactive)
same,fluorescence ratio,[9],1.03 (inactive)
same,z-score,[10],0.69 (inactive) and 0.68 (inactive)
same,log fold change Tl+ flux,[14],-0.0657 (inactive)
same,log fold change Tl+ flux,[15],-0.0248 (inactive)
same,log fold change Tl+ flux,[16],-0.0035 (inactive)
same,log fold change Tl+ flux,[17],-0.0241 (inactive)
same,log fold change Tl+ flux,[18],-0.0325 (inactive)
same,log fold change Tl+ flux,[19],-0.125 (inactive)
same,log fold change Tl+ flux,[20],0.015 (inactive)
O=C1c2c(O)ccc(O)c2C(=O)c2c(NCCNCCO)ccc(NCCNCCO)c21,inhibition,[1],63.3%
same,score,[2],-2.9
same,cytochrome c release ratio,[3],3.49
same,inhibition of aggregation,[4],52.2%
same,glutamate uptake change,[5],-30.1%
same,fluorescence ratio,[6],0.74 (active)
same,inhibition,[7],128% (active)
same,inhibition,[8],121% (active)
same,fluorescence ratio,[9],0.92 (inactive)
same,z-score,[10],-1.29 (inactive) and -1.52 (inactive) and -2.29 (inactive)
same,inhibition,[11]; [21],-22.5% (inactive)
same,inhibition,[11]; [22],-15.5%
same,inhibition,[11]; [23],-3.49%
same,inhibition,[11]; [24],-28%
same,inhibition,[11]; [25],-39.3%
same,inhibition,[11]; [26],106%
same,inhibition,"[12]; BGB combo, at 5 µM",98.9%
same,inhibition,[12]; at 0.5 µM,60.1% (inactive)
same,inhibition,"[12]; cisplatin combo, at 5 µM",99.3%
same,inhibition,[12]; [27],57.7%
same,inhibition,[12]; [28],53.6%
same,inhibition,"[12]; single agent, at 5 µM",99.3%
same,inhibition,[13]; at 0.5 µM,94.8% (active)
same,inhibition,[13]; [29],90.1%
same,inhibition,[13]; [30],99.7%
same,inhibition,[13]; [31],97.6%
same,inhibition,[13]; [32],99.8%
same,inhibition,"[13]; single agent, at 5 µM",99.8%
same,log fold change Tl+ flux,[14],-0.0582 (inactive)
same,log fold change Tl+ flux,[15],-0.0507 (inactive)
same,log fold change Tl+ flux,[16],-0.0256 (inactive)
same,log fold change Tl+ flux,[17],-0.052 (inactive)
same,log fold change Tl+ flux,[18],-0.0164 (inactive)
same,log fold change Tl+ flux,[19],-0.0611 (inactive)
same,log fold change Tl+ flux,[20],-0.0613 (inactive)
